Measurements published in ChEMBL document CHEMBL1201862, “PubChem BioAssay data set” (2004).
Screen size: about 400,000 compounds; about 2,100 (0.53%) were called active. Roughly 14% stayed inconclusive and do not appear here. How the calls were made is not given here. What follows is part of a selection rich in actives, with near analogues and random picks from the rest.

What follows are molecules tested against Ataxin-2 (Homo sapiens) (UniProt Q99700) (assay: qHTS for Inhibitors of ATXN expression.).
Ataxin-2 (Homo sapiens), sequence (Q99700 whole entry): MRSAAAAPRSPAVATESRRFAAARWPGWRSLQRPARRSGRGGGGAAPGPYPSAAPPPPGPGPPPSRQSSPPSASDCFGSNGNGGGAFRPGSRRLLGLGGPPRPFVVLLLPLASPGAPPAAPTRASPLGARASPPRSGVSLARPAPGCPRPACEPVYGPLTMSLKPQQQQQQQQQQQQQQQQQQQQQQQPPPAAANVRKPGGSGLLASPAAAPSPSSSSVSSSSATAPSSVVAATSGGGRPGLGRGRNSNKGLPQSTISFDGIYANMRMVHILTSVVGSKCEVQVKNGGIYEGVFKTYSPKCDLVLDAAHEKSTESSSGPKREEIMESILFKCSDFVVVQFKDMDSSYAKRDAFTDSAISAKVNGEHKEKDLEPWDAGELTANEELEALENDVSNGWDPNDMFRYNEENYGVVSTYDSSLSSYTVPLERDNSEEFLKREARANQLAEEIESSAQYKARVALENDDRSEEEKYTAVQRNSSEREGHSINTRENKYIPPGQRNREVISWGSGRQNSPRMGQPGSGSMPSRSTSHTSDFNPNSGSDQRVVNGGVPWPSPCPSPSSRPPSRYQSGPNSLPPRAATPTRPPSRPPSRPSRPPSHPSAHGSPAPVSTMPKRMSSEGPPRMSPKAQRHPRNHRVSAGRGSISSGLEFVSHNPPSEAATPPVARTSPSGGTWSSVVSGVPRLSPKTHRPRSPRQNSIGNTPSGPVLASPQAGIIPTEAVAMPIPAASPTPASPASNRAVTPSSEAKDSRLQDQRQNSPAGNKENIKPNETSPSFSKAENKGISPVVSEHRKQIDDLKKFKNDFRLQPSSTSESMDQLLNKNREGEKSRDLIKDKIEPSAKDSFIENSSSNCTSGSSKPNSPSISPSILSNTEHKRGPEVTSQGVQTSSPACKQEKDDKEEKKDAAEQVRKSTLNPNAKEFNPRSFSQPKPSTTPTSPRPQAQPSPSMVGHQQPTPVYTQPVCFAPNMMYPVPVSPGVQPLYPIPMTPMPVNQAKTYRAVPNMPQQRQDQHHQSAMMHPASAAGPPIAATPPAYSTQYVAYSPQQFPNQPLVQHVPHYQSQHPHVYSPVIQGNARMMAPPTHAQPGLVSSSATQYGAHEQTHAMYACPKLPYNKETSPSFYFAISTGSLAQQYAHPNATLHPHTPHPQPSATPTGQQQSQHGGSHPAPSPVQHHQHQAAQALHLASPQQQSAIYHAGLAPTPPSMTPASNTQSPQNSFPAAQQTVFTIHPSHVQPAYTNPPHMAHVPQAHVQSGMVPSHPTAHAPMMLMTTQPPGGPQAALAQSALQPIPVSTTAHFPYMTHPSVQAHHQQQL
Format: functional
`CCN(CC)c1ccc(N=Nc2nc[nH]n2)cc1` was tested, and the Potency was 10 µM (active). With `CCCNC(=O)c1nnsc1[S+]([O-])c1ccc(Cl)cc1` (stereo unspecified) the Potency was 6.7 µM (active). With `COc1ccc(CCNS(=O)(=O)c2ccc3c(c2)CCCC3)cc1OC` the Potency was “inactive”. `COc1ccccc1CNC(=O)c1cnn(-c2nccc(-c3cccs3)n2)c1C` was tested, and the Potency was “inactive”. In the case of `CCCOC(=O)c1ccc(Oc2c(C)n[nH]c2-c2ccc(OCC)cc2O)cc1`, the Potency is reported as 31.6 µM (active). `COc1cccc2cc(C(=O)NCc3ccc(Cl)cc3)c(=O)oc12` was tested, and the Potency was “inactive”. With `N#CCCN(Cc1ccccc1)C(C(=O)NC1CCCCC1)c1cc2ccccc2o1` (stereo unspecified) the Potency was 39.8 µM (active). `O=C(Nc1ccc(N2CCN(C(=O)c3ccco3)CC2)cc1)c1cc(Br)ccc1Cl` was tested, and the Potency was 35.5 µM (active). In the case of `Cc1nc(N2N=C(c3ccc(Cl)cc3)CC2c2ccco2)sc1C(=O)N(C)C` (stereo unspecified), the Potency is reported as “inactive”. `Cc1ccc(S(=O)(=O)N2CCN(CC(=O)N3CCCC3)CC2)c(C)c1` was tested, and the Potency was “inactive”. `CN(/N=C/c1ccc(Br)o1)C1=NS(=O)(=O)c2ccccc21` was tested, and the Potency was “inactive”. With `N#C/C(=C/c1ccc(-c2ccc(Br)cc2)o1)C(=O)NC1CCCCC1` the Potency was “inactive”. For `COc1cccc2c1c(NC(=O)c1cc(C)on1)nn2C`, the Potency was “inactive”. With `CC(=O)/N=c1\c(C#N)cc2c(=O)n3cccc(C)c3nc2n1Cc1ccco1` the Potency was “inactive”. `Cc1nc2ccc(C(=O)Nc3cccc(OCC(=O)N(C)C)c3)cn2c1N(C)CC1CCCCC1` was tested, and the Potency was 35.5 µM (active). `CC(C)C1OC2(C)OC(=N)C1(C#N)C(C#N)(C#N)C2c1ccccc1` (stereo unspecified) was tested, and the Potency was “inactive”. For `CCOCCCN=C(S)N1CCCN(c2nc3cc(C)cc(C)c3cc2C#N)CC1`, the Potency was “inactive”. With `Cc1cccc(C)c1N(CC(=O)NCc1ccc(F)cc1)C(=O)c1csnn1` the Potency was “inactive”. For `Oc1c(Cl)cc(Cl)cc1/C=N/c1ccc(N2CCOCC2)cc1`, the Potency was “inactive”. For `O=C(CN(Cc1ccc(F)cc1)C(=O)CCC(=O)Nc1nccs1)NCc1ccccc1`, the Potency was “inactive”. With `COc1ccc2c(Cl)c(C(=O)NN3CCN(C)CC3)sc2c1` the Potency was “inactive”. In the case of `CCC(=O)Oc1ccc2c(c1)OC1(OC(C)=O)OC(C)CC1=C2C` (stereo unspecified), the Potency is reported as “inactive”. In the case of `CCCCCc1c(-c2ccc(OC)cc2)ncn1CCc1ccccc1OC`, the Potency is reported as 31.6 µM (active). With `Cc1cc(C(F)(F)F)c2c(N)c(C(=O)Nc3cc(C)on3)sc2n1` the Potency was “inactive”. In the case of `O=C(c1ccccc1)c1ccc2cc(O)ccc2c1`, the Potency is reported as “inactive”. With `Cc1ccc(N(CCC#N)C(=O)CCl)cc1C` the Potency was 35.5 µM (active). In the case of `CCOc1cccc(NC(=O)c2sc3nc(-c4ccc(F)cc4)ccc3c2N)c1`, the Potency is reported as “inactive”. With `CCC(C)n1c(=N)c(C#N)cc2c(=O)n3cccc(C)c3nc21` (stereo unspecified) the Potency was “inactive”. `CCN1C=C(C(=O)OC)C(c2cccc(OC)c2OC)C(C(=O)OC)=C1` was tested, and the Potency was “inactive”. In the case of `COc1ccc(C(=O)c2sc3nc(-c4ccccc4)ccc3c2N)cc1`, the Potency is reported as “inactive”. With `CCc1nc2ccc(C(=O)Nc3cc(-c4ccccc4)ccc3OC)cn2c1N(CC)CCN(C)C` the Potency was 39.8 µM (active). In the case of `COc1ccc(-c2nc3ccc(C)cn3c2Cc2cccc(Cl)c2)cc1OC`, the Potency is reported as 35.5 µM (active). With `O=C(O)/C=C/c1nc(-c2ccccc2)n2ccccc12` the Potency was “inactive”. With `Nc1c(S(=O)(=O)c2ccccc2)c2nc3ccccc3nc2n1C1CC1` the Potency was “inactive”. For `N#C/C(=C\c1c(Oc2ccccc2Cl)nc2ccccn2c1=O)C(=O)NC1CCS(=O)(=O)C1` (stereo unspecified), the Potency was “inactive”. In the case of `CCOCCCn1c(=N)c(C(=O)NCc2ccccc2)cc2c(=O)n3ccccc3nc21`, the Potency is reported as “inactive”. With `COc1ccccc1/C=C/c1nc(C#N)c(N(C)C)o1` the Potency was “inactive”. With `CCOC(=O)/C(=C\c1ccccc1)C(=O)CCN1CCOCC1` the Potency was 42.3 µM (active). `CC(C)c1ccc(C2C(C#N)=C(N)Oc3c2oc(CO)cc3=O)cc1` (stereo unspecified) was tested, and the Potency was “inactive”. `COc1cccc(/C=C/c2nc(C#N)c(NCC(C)C)o2)c1` was tested, and the Potency was “inactive”. For `OC(COc1ccc(Cl)cc1)CSc1ccccn1` (stereo unspecified), the Potency was “inactive”. For `O=C(CCc1ccccc1)NC(=S)Nc1ccccc1Br`, the Potency was “inactive”. With `O=[N+]([O-])c1ccc(COc2ncnc3ccccc23)cc1` the Potency was “inactive”. With `Cc1cc(C)n(-c2nnc(Cl)c3ccccc23)n1` the Potency was 39.8 µM (active). With `CCCOC(=O)c1cccc(Nc2nc(-c3cccnc3)nc3ccccc23)c1` the Potency was 35.5 µM (active). With `CC(C)N1CCN(CC2COc3ccccc3O2)CC1` (stereo unspecified) the Potency was “inactive”. With `CCNc1nc(NCC)nc(N/N=C(\C)c2ccc(OC)cc2)n1` the Potency was “inactive”. For `CCOC(=O)c1cc2c(=O)n3ccccc3nc2n(Cc2ccco2)/c1=N\C(=O)c1ccc(F)cc1`, the Potency was “inactive”. With `CCCCCNCC(=O)Nc1cccc(C(=O)Nc2cccc(C(F)(F)F)c2)c1` the Potency was 26.7 µM (active). With `CC1CCC(NC(=O)COC(=O)CNC(=O)c2ccc3ccccc3c2)CC1` (stereo unspecified) the Potency was “inactive”. For `COc1ccc(CNc2nc(C)cc(C)c2C#N)cc1`, the Potency was “inactive”. `CCC(=O)NCCCNc1nc2c(C)cccc2cc1C#N` was tested, and the Potency was “inactive”. For `Cc1cccc(NC(=O)c2cc(-c3cc(Cl)ccc3O)[nH]n2)c1`, the Potency was “inactive”. For `O=C(CN1C(=O)NC(Cc2c[nH]c3ccccc23)C1=O)Nc1ccc(F)c(F)c1F` (stereo unspecified), the Potency was “inactive”. In the case of `CC(C)CC(NC(=O)OCc1ccccc1)C(=O)NC(Cc1ccccc1)C(=O)CCl` (stereo unspecified), the Potency is reported as 9.47 µM (active). For `Cc1cc(/N=C/C=C2/N(C)c3ccccc3C2(C)C)n(CCC#N)n1`, the Potency was 15.8 µM (active). With `O=C(NNc1ccccn1)C(c1ccccc1)c1ccccc1` the Potency was “inactive”. For `O=C(CSc1ccc(-c2cccs2)nn1)Nc1ccccc1F`, the Potency was “inactive”. For `COc1ccc(-c2ccc3c(N)c(C(=O)Nc4cc(F)ccc4C)sc3n2)cc1`, the Potency was “inactive”. `O=C(CSc1nnc(NC(=O)c2ccco2)s1)NCc1ccc2c(c1)OCO2` was tested, and the Potency was “inactive”. `CN(C)c1ccc(C=Cc2cnccn2)cc1` was tested, and the Potency was “inactive”. In the case of `CC(OC(=O)c1ccc(-n2cnnn2)cc1)C(=O)Nc1ccccc1[N+](=O)[O-]` (stereo unspecified), the Potency is reported as “inactive”. With `CC(C)n1nc(C(=O)NNC(=O)c2ccc(OC(F)F)cc2)c2ccccc2c1=O` the Potency was “inactive”. `Nc1ccc2c3[nH]c4cc(N)ccc4cc-3nc2c1` was tested, and the Potency was “inactive”. `CC(=O)Nc1nc2n(n1)C(c1ccc(F)cc1)C=C(c1ccc(Cl)cc1)N2` (stereo unspecified) was tested, and the Potency was “inactive”. For `COc1ccccc1OCc1nnc(SCC(=O)N2CCCCC2)o1`, the Potency was “inactive”.
